# Measured values: the antibiotic and cytotoxicity screens of Wong et al. (2023)
# Among all 39,000 compounds or so, about 1,500 (3.8%) were called active. The entries come from a sample that favours actives as a whole.
# Test system: HSkMC (human skeletal muscle cells)
# Assay: cytotoxicity call (relative viability < 0.9)
# Conditions: 10 µM
row,SMILES,cytotoxicity call
1,COc1ccc(NC(=O)N(C)C[C@H]2OCCCC[C@@H](C)Oc3ccc(NC(=O)Nc4cccc5ccccc45)cc3C(=O)N([C@H](C)CO)C[C@@H]2C)cc1,inactive
2,C[C@H]1CN([C@@H](C)CO)C(=O)c2cccc(NC(=O)Nc3ccc(F)cc3)c2O[C@H]1CN(C)CC1CCCCC1,inactive
3,O=C(Nc1ccc(C(F)(F)F)cc1)Nc1ccc2c(c1)[C@H]1C[C@@H](CC(=O)N3CCc4ccccc4C3)O[C@H](CO)[C@H]1O2,inactive
4,C[C@H](CO)N1C[C@H](C)[C@H](CN(C)Cc2ccc(Oc3ccccc3)cc2)Oc2ccc(NC(=O)Nc3cccc4ccccc34)cc2C1=O,active
5,C[C@@H]1CN([C@@H](C)CO)C(=O)c2cc(NS(=O)(=O)c3ccc(F)cc3)ccc2O[C@@H](C)CCCCO[C@@H]1CN(C)C(=O)Nc1cccc2ccccc12,inactive
6,CC(C)NC(=O)Nc1ccc2c(c1)CC(=O)N([C@@H](C)CO)C[C@H](C)[C@@H](CN(C)S(=O)(=O)c1ccc(Cl)cc1)O2,inactive
7,Cc1noc(C)c1S(=O)(=O)Nc1ccc2c(c1)CC(=O)N([C@H](C)CO)C[C@H](C)[C@@H](CN(C)S(C)(=O)=O)O2,inactive
8,C#CC1(O)CCC2C3CCC4=CC(=O)CCC4C3CCC21C (stereo not drawn),inactive
9,C[C@@H]1CN([C@@H](C)CO)C(=O)c2cccc(NC(=O)Nc3cccc4ccccc34)c2O[C@H]1CN(C)C(=O)Nc1ccccc1,active
10,CCCCCCc1nc(-c2ccc(-c3ccc(Cl)c(Cl)c3)o2)cc2c1[Si](C(C)C)(C(C)C)OC2,active
11,C[C@@H]1CCCCO[C@@H](CN(C)Cc2ccccc2)[C@H](C)CN([C@@H](C)CO)C(=O)c2cc(NC(=O)c3ccncc3)ccc2O1,inactive
12,COc1ccc(NC(=O)Nc2ccc3c(c2)CC(=O)N([C@@H](C)CO)C[C@@H](C)[C@@H](CN(C)Cc2ccc(C(F)(F)F)cc2)O3)cc1,inactive
13,Cc1ccc(S(=O)(=O)Nc2ccc3c(c2)C(=O)N([C@H](C)CO)C[C@H](C)[C@H](CN(C)Cc2ccc(C(F)(F)F)cc2)OCCCC[C@@H](C)O3)cc1,inactive
14,COc1ccc(NC(=O)N(C)C[C@@H]2Oc3ccc(NC(=O)CCCCCC(=O)Nc4ccccc4N)cc3CC(=O)N([C@H](C)CO)C[C@H]2C)cc1,inactive
15,CC(C)NC(=O)N[C@H]1C=C[C@H](CC(=O)NCCN2CCCC2)O[C@H]1CO,inactive
16,C[C@H]1CN([C@@H](C)CO)C(=O)c2cccc(NC(=O)Nc3ccccc3)c2O[C@@H]1CN(C)Cc1ccc(C(F)(F)F)cc1,active
17,NCc1ccc(-n2cccn2)cc1,inactive
18,O=C(O)c1cc(F)c2nc(N3[C@@H]4CC[C@H]3C[C@@H](OCc3c(-c5ccccc5OC(F)(F)F)noc3C3CC3)C4)sc2c1,inactive
19,C[C@H]1CN([C@@H](C)CO)C(=O)c2cc(NS(=O)(=O)c3ccc(Cl)cc3)ccc2O[C@H]1CN(C)Cc1ccc(Cl)c(Cl)c1,active
20,C[C@@H]1CN([C@H](C)CO)C(=O)Cc2cc(NC(=O)Nc3ccc(F)cc3)ccc2O[C@@H]1CN(C)CC1CCCCC1,active

row,SMILES,cytotoxicity call
1,O=C(C[C@H]1CC[C@@H]2[C@H](COC[C@H](O)CN2Cc2ccccc2F)O1)N[C@H]1CCN(Cc2ccccc2)C1,inactive
2,C[C@H](CO)N1C[C@H](C)[C@H](CN(C)Cc2ccc(-c3ccccc3)cc2)Oc2c(NC(=O)Nc3ccc(F)cc3)cccc2C1=O,inactive
3,C[C@@H]1CCCCO[C@@H](CN(C)Cc2ccc(Cl)c(Cl)c2)[C@@H](C)CN([C@@H](C)CO)C(=O)c2cc(NC(=O)Nc3ccc4c(c3)OCO4)ccc2O1,active
4,COc1cccc2c1C(=O)c1c(O)c3c(c(O)c1C2=O)C[C@@](O)(C(=O)CO)C[C@@H]3O[C@H]1C[C@H](N)[C@H](O)[C@H](C)O1,active
5,CC(C)(C)OC(=O)N[C@H]1CCCCC/C=C\[C@@H]2C[C@@]2(C(=O)NS(=O)(=O)C2CC2)NC(=O)[C@@H]2C[C@@H](OC(=O)N3Cc4cccc(F)c4C3)CN2C1=O,inactive
6,CC(C)=CCc1c2c(c3occ(-c4ccc(O)cc4)c(=O)c3c1O)C=CC(C)(C)O2,inactive
7,C[C@@H]1CN([C@H](C)CO)C(=O)c2cc(NS(C)(=O)=O)ccc2O[C@@H]1CN(C)C(=O)Nc1ccc(C(F)(F)F)cc1,inactive
8,Cc1ccc(-c2ccc3c(c2)O[C@@H](CN(C)C(=O)NC(C)C)[C@@H](C)CN([C@H](C)CO)S3(=O)=O)cc1,inactive
9,O=C(C[C@@H]1C[C@H]2c3cc(NC(=O)NC4CCCC4)ccc3O[C@H]2[C@H](CO)O1)NCc1ccc2c(c1)OCO2,inactive
10,Cc1noc(C)c1S(=O)(=O)N(C)C[C@H]1OCCCC[C@H](C)Oc2ccc(NC(=O)Nc3ccccc3)cc2C(=O)N([C@H](C)CO)C[C@@H]1C,active
11,O=C(C[C@H]1C[C@@H]2c3cc(NC(=O)c4cccnc4)ccc3O[C@@H]2[C@H](CO)O1)NCc1cc(F)ccc1F,inactive
12,CO[C@H]1CN(C)C(=O)c2cc(NS(=O)(=O)c3cn(C)cn3)ccc2OC[C@H](C)N(Cc2cccc(F)c2)C[C@@H]1C,inactive
13,C[C@@H]1CN([C@H](C)CO)C(=O)c2cc(NC(=O)Nc3ccc(C(F)(F)F)cc3)ccc2O[C@@H]1CN(C)C(=O)NC1CCCCC1,active
14,C=CCC[C@H](Cc1ccc(F)cc1)C(=O)OC[C@H](Cc1c[nH]c2ccccc12)NC(=O)[C@H](CC=C)CC(=O)N(CCO)Cc1ccccc1,inactive
15,CO[C@@H]1CN(C)C(=O)c2cc(NC(=O)C3CC3)ccc2OC[C@H](C)N(C(=O)C2CCOCC2)C[C@H]1C,inactive
16,C[C@H](CO)N1C[C@H](C)[C@H](CN(C)Cc2ccc(Cl)c(Cl)c2)Oc2ccc(NC(=O)Nc3ccc(C(F)(F)F)cc3)cc2C1=O,active
17,Cc1noc(C)c1S(=O)(=O)N(C)C[C@H]1Oc2c(NC(=O)NC3CCCCC3)cccc2C(=O)N([C@H](C)CO)C[C@@H]1C,inactive
18,C[C@@H]1CN([C@H](C)CO)C(=O)c2cc(NC(=O)CCCN(C)C)ccc2O[C@H]1CN(C)S(=O)(=O)c1ccccc1,inactive
19,C[C@@H]1CCCCO[C@H](CN(C)CC2CCCCC2)[C@H](C)CN([C@@H](C)CO)C(=O)c2cc(NC(=O)Nc3ccccc3)ccc2O1,inactive
20,C[C@@H]1CN([C@@H](C)CO)C(=O)c2cc(NC(=O)Nc3cccc4ccccc34)ccc2O[C@@H]1CN(C)S(=O)(=O)c1ccc(Cl)cc1,inactive

row,SMILES,cytotoxicity call
1,COc1ccc(NC(=O)Nc2ccc3c(c2)C(=O)N([C@@H](C)CO)C[C@@H](C)[C@@H](CN(C)Cc2ccc(C(=O)Nc4ccccc4N)cc2)O3)cc1,inactive
2,O=C(C[C@H]1CC[C@@H](NS(=O)(=O)c2ccccc2)[C@H](CO)O1)NCc1ccncn1,inactive
3,CN1CCN(C(=O)[C@@H]2[C@@H](CO)[C@@H]3Cn4c(cccc4=O)[C@H]2N3S(=O)(=O)c2ccccc2F)CC1,inactive
4,C[C@H](CO)N1C[C@H](C)[C@H](CN(C)C(=O)Nc2ccc(C(F)(F)F)cc2)OCCCC[C@H](C)Oc2ccc(NS(=O)(=O)c3ccccc3)cc2C1=O,inactive
5,C[C@H]1CCCCO[C@H](CN(C)C(=O)Nc2cccc3ccccc23)[C@@H](C)CN([C@@H](C)CO)C(=O)c2cc(N(C)C)ccc2O1,inactive
6,COc1ccc2c3c([nH]c2c1)[C@H](CO)N(C[C@]13CCN(CC1)C(=O)Nc1ccc(cc1)F)C(=O)c1ccc(cc1)F,inactive
7,O=C(C[C@@H]1C=C[C@@H](NC(=O)c2cccc(F)c2)[C@@H](CO)O1)NCCN1CCCC1,inactive
8,C[C@@H]1CN([C@H](C)CO)C(=O)c2cccc(NC(=O)Nc3cccc4ccccc34)c2O[C@@H]1CN(C)C(=O)Nc1ccccc1,inactive
9,Cc1noc(C)c1NC(=O)N(C)C[C@@H]1Oc2ccc(NC(=O)C3CC3)cc2C(=O)N([C@H](C)CO)C[C@H]1C,inactive
10,CNC[C@@H]1OCCCC[C@H](C)Oc2ccc(NS(=O)(=O)c3cn(C)cn3)cc2C(=O)N([C@@H](C)CO)C[C@H]1C,inactive
11,Cc1ccc(S(=O)(=O)N(C)C[C@H]2Oc3ccc(N(C)C)cc3CC(=O)N([C@H](C)CO)C[C@@H]2C)cc1,inactive
12,CO[C@@H]1CN(C)C(=O)c2cc(NC(=O)NC3CCCCC3)ccc2OC[C@H](C)N(CCc2ccccc2)C[C@H]1C,inactive
13,CCOc1nc2ccccc2c(=O)n1CCO,inactive
14,CCC(=O)Nc1nc2[nH]c(COC)cc(=O)n2n1,inactive
15,C[C@@H]1CCCCO[C@@H](CN(C)Cc2ccc3c(c2)OCO3)[C@H](C)CN([C@H](C)CO)C(=O)c2cc(NC(=O)Nc3ccc(C(F)(F)F)cc3)ccc2O1,active
16,C[C@@H]1CN([C@@H](C)CO)C(=O)Cc2cc(NC(=O)Cn3cnnn3)ccc2O[C@@H]1CN(C)CC1CCCCC1,inactive
17,C[C@H]1CN(C(=O)N(C)C)CCN1C(=O)N(C)C,inactive
18,CNC(=O)C(=O)Nc1cc(Cl)ccc1C#N,inactive
